Growth data for nine compounds are collected here from PubChem BioAssay (NCI).

The panel holds about 83,000 compounds, 20% with a hit somewhere; the sample as a whole holds those more often.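 96-well plates, one dose, 48 hours. Percent growth reported; active if below 10.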 Unmarked numbers belong to inactive results. Activity calls are given as the source filed them.

What all share (test): NCI-60 one-dose screen, 48 h (100 = growth as untreated, 0 = no growth, -100 = all killed)
Holding throughout (settings): 10 µM unless noted

Assay [1] deals with RPMI-8226 leukemia.
Assay [2] relates to OVCAR-8 ovarian.
The test system of assay [3] is OVCAR-5 ovarian.
In assay [4] the test system is IGROV1 ovarian.
Assay [5] concerns OVCAR-3 ovarian.
Assay [6] relates to HS 578T breast.
In assay [7] the test system is T-47D breast.
Assay [8] concerns BT-549 breast.
For assay [9], the system named is MDA-MB-435 melanoma.
In assay [10] the test system is SW-620 colon.
Assay [11] deals with MCF7 breast.
Assay [12] relates to HCT-116 colon.
The test system of assay [13] is HCC-2998 colon.
Assay [14] has as its system KM12 colon.
For assay [15], the system named is OVCAR-4 ovarian.
Assay [16] deals with SK-OV-3 ovarian.
The subject of assay [17] is NCI/ADR-RES ovarian.

As to `Nc1nc2ccccc2c2c(=O)c3cc(Cl)ccc3sc12`, the growth in [1] was 102%; in [2], 99.2%; in [3], 97.9%; in [4], 90.2%; in [5], -22.8% (active); in assay [6] it was 100%. For the same compound, the growth in [7] is 45.3%; in assay [8], 105%; in assay [9], 101%; in [10], 117%; in [11], 27.2%; in assay [12] it was 88.7%. The growth in [13] was 97.5%; in [14] it was 12.9%.
On to `CCn1cc(C(=O)N/N=C/c2cccc(F)c2)c(=O)c2cc(F)c(N3CCNC(C)C3)c(F)c21` (centres undefined), for which the growth in [1] is -42.2% (active); in assay [2], -5.39% (active); in assay [3], 90.2%; in [15], 23.8%; in assay [16], 108%; in assay [4], 69.4%. In addition, the growth in assay [5] is -83.3% (active); in assay [6] it was 81.3%; in assay [17] it was 78.3%; in assay [7], 72.3%; in [8], 82.9%; in [9], -74.7% (active). Further, the growth in assay [10] was -84.6% (active); in assay [11], -83.5% (active); in assay [12] it was 71.2%; in assay [13], -80.6% (active); in assay [14], -26.8% (active).
Take `Clc1ccc(Nc2nnc(CNc3ccccc3)c3ccccc23)cc1`: the growth in [1] is 3.35% (active); in assay [2] it was 18.3%; in [3], 41.4%; in assay [15] it was 19.3%; in assay [16] it was 22%; in assay [4], 19.1%. In addition, the growth was -1.64% (active) in assay [5]; 26.6% in assay [6]; 18.8% in assay [17]; 2.82% (active) in assay [7]; 4.94% (active) in [8]; 4.17% (active) in assay [9]. Further, the growth in assay [10] is 30.8%; in assay [11] it was 9.2% (active); in assay [12], 9.94% (active); in assay [13], 18.3%; in [14] it was 8.93% (active).
As to `O=C(Nc1ccc(Nc2ccncc2)cc1)c1ccc(Nc2ccnc3ccc([N+](=O)[O-])cc23)cc1`, the growth in assay [1] is 63.4%; in assay [2], 104%; in assay [3], 105%; in assay [15] it was 84.4%; in assay [16], 89.1%; in assay [4] it was 97%. In addition, the growth is 93.1% in assay [5]; 110% in [6]; 106% in assay [17]; 122% in assay [7]; 107% in assay [8]; 104% in assay [9]. Besides, the growth in assay [10] was 105%; in [11], 91.9%; in [12], 97%; in [13], 76.7%; in assay [14], 90.1%.
As for `Cc1cccc(N=Nc2cccc(C)c2)c1`, the growth is 110% in assay [1]; 103% in assay [2]; 94.2% in assay [3]; 107% in [15]; 106% in assay [16]; 102% in assay [4]. Further, the growth in assay [5] is 113%; in assay [6] it was 117%; in [17] it was 108%; in [7], 110%; in assay [8], 108%; in assay [9] it was 100%. Moreover, the growth is 106% in assay [10]; 97.5% in assay [11]; 111% in assay [12]; 112% in assay [13]; 110% in assay [14].
`O=C1CCCC1[n+]1ccccc1` (centres undefined): the growth in assay [1] was 103%; in assay [2], 85.8%; in [3] it was 70.5%; in [15] it was 98%; in [16], 80.1%; in [4], 101%. In addition, the growth in assay [5] is 97.8%; in [6], 114%; in assay [17], 103%; in [7], 43.5%; in assay [8] it was 84.3%; in assay [9], 106%. Further, the growth was 117% in assay [10]; 93% in assay [11]; 79.6% in [12]; 107% in assay [13]; 97.6% in [14].
For `COc1ccc(-c2nc(SCC(=O)Nc3nc4ccc(C)cc4s3)[nH]c(=O)c2C#N)cc1OC`, the growth in assay [1] was 110%; in [3], 111%; in [15] it was 105%; in [16], 74.2%; in assay [4], 95.9%; in [5] it was 112%. Besides, the growth in assay [6] is 87.4%; in assay [17], 98.3%; in [7], 94.8%; in [8], 97.8%; in assay [9], 101%; in assay [10] it was 96.2%. In addition, the growth in assay [11] was 95.6%; in assay [12], 94.8%; in [13] it was 105%; in assay [14] it was 102%.
`CN(C)CCCn1c2c(c3ccncc3c1=O)C(=O)c1ccccc1-2`: the growth in [1] is -22.7% (active); in assay [2], 0.796% (active); in [3], 0.243% (active); in assay [15], -8.01% (active); in assay [16] it was 34.8%; in assay [4], 0.297% (active). In addition, the growth in assay [5] is -12.3% (active); in assay [6], 19.8%; in assay [17], -23.5% (active); in [7], -12.3% (active); in [8] it was 3.87% (active); in assay [9] it was 7.89% (active). Besides, the growth in assay [10] is -28.1% (active); in [11], 1.65% (active); in assay [12], -18.7% (active); in assay [13], 25.6%; in assay [14] it was -12.6% (active).
For the compound `C=C(C)[C@@H]1CC[C@]2(COC3CCCCO3)CC[C@]3(C)[C@H](CC[C@@H]4[C@@]5(C)C=C(C=O)C(=O)C(C)(C)[C@@H]5CC[C@]43C)[C@@H]12` (some centres undefined), the growth in [1] was -6.13% (active); in assay [2], -39.2% (active); in assay [3] it was -19% (active); in assay [15] it was -34.7% (active); in assay [16], -40% (active); in assay [4] it was -64.8% (active). Moreover, the growth is -65.1% (active) in assay [5]; -24.3% (active) in assay [6]; 1.89% (active) in assay [17]; -48.9% (active) in assay [7]; -58.5% (active) in assay [8]; -56.4% (active) in assay [9]. In addition, the growth in assay [10] is -37.8% (active); in assay [11], -58.4% (active); in [12], -92.4% (active); in [13], -59% (active); in [14], -10.2% (active).
